# GLP-1R agonist: activates the human GLP-1 receptor; P43220; HEK293 GLP-1R CRE-luciferase, luminescence, 4-6 h; cells express a hypersensitive GLP-1R form; Potency, µM (highest dose often 45.6 µM), for the others: at the highest dose activation, most hits filed as activators; hit rate 0.007% among 380,000; AID 624172; also: % of control where 0% means no effect
# Target sequence (P43220 whole entry, looked up): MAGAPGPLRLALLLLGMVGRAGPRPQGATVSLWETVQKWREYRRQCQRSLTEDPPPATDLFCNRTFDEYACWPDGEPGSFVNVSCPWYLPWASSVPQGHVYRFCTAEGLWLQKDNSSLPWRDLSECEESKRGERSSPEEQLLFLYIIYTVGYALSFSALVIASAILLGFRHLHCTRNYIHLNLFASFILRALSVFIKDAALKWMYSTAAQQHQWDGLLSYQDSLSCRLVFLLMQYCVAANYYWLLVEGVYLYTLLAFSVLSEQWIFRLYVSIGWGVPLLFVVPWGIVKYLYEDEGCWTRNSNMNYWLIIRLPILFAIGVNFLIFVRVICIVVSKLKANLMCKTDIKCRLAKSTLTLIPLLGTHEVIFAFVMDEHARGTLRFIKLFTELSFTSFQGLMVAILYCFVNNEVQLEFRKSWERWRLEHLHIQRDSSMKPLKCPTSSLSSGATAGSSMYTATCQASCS
# HEK293 tox: cytotoxicity counter-screen for GLP-1 receptor inverse agonists; hit rate 0.13% among 410,000; Potency, µM (doses to about 38.3 µM), for inactives: top-dose activity change, negative = inhibition, actives largely listed as inhibitors; HEK293 cAMP-luciferase reporter cells, luminescence, 24 h; AID 624418;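 also: loss of luciferase light is scored as toxicity; % is scaled to controls: 0 for no effect and ±100 for the full control effect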
#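 MLSMR compounds, 24 hr on cells at 37 deg C/5% CO2; luminescence after luciferase reagent (12 min RT). Inhibition counted as the undesired cytotoxic outcome.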
# GLP1R inv ag: GLP-1 receptor (human) inverse agonism. P43220. HEK293 GLP-1R CRE-luciferase, luminescence, 24 h; GLP-1R form is constitutively active. Potency, µM (series often up to 38.3 µM), inactives show at the highest dose activity change, negative = inhibition, hits mostly inhibitors. hit rate 1.6% among 410,000. AID 624417; also: % is scaled to controls: 0 for no effect and ±100 for the full control effect; nearly all actives have a fitted effect of over 55% in size
#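 Seeding at 200 cells/uL, 12 h culture, 24 hr compound treatment, then luciferase reagent and a luminescence read; cells are HEK293 stably expressing a constitutively active GLP-1R plus cAMP-responsive luciferase.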
# Active calls of the source: *; ? = inconclusive; · = no result shown; [ ] = another dose, or the depositor's remark. Rows were chosen to be rich in hits. Some 1.7% of all compounds tested hit in one or more screens of this group. Calls follow the shape of the dose curve; as a rule, active = well fitted curve in the direction sought with a large enough effect; inconclusive = small, poorly fitted or top-dose-only effect, or another doubt; inactive = no such curve, though single readings can be large; an effect the other way counts as inactive or inconclusive. Potency is read from the fitted curve at half-maximal effect.
SMILES,GLP-1R agonist,HEK293 tox,GLP1R inv ag
Cc1ccc(NC(=O)COC(=O)c2c(-c3ccccc3)noc2C)cc1,11%,-9%,10µM*
CC1C(=O)C(C)C(c2cc(Br)ccc2O)NC1c1cc(Br)ccc1O (stereo not given),7%,?,5µM*
N#Cc1ccccc1OCC(=O)Nc1cccc(S(=O)(=O)N2CCCC2)c1,8%,7%,4%
CCCCCCCCN1C(=O)[C@H](CC(=O)NCc2ccc(C)o2)C[C@@]2(C(=O)OC)CCCCC=C12,-1%,3%,?
Cc1ccc(CCNC(=O)C2CCN(c3nnc(C)c4c(C)n(-c5ccccc5)nc34)CC2)cc1,·,1%,17%
CC1(C)CC(=O)c2cc(C(=O)NCc3ccco3)c(=O)n(-c3ccccc3)c2C1,15%,1%,-29%
COC(=O)c1ccc(NC(=S)NC(=O)C2CCC2)cc1,-1%,?,-15%
Cc1ccc(CSc2ncc(Cl)c(C(=O)NCCc3ccc(S(N)(=O)=O)cc3)n2)cc1,·,0%,15%
Cc1ccc(CSCc2nnc(SCC(=O)N3CCN(c4ccccc4)CC3)n2C)cc1,0%,16%,7.9µM*
O=C(Cn1c(=O)n(-c2ccccc2Cl)c(=O)c2sc3ccccc3c21)NC1CCCCC1,-1%,-16%,1%
O=C(NCCc1ccc(F)cc1)NC12CC3CC(CC(C3)C1)C2,0%,15%,?
Fc1ccc(Cc2cn3cc(-c4ccccc4)nc3s2)cc1,-5%,-7%,5.6µM*
Cc1ccc(-c2cc(C(F)F)n3ncc(C(=O)N4CCN(c5ccccn5)CC4)c3n2)cc1,1%,5%,6.3µM*
COc1ccc(CC2(CO)CCN(Cc3cccc4nccnc34)CC2)cc1,5%,-4%[7.66 µM],-2%[7.66 µM]
COc1cc(/C=C/c2ccc3cccc(O)c3n2)cc(Br)c1OC,?,?,4.5µM*
O=C(Nc1c(-c2ccccc2)nc2ccccn12)c1cccc(F)c1,3%,-7%,10µM*
CC(C)NOC(=O)c1ccc(Cl)cc1,1%,3%,-1%
COc1ccc(NC(=O)CCOc2ccccc2F)cc1S(=O)(=O)N1CCCCC1,14%,-16%,?
CCN(CC)c1ccc(/C=N/N(c2ccccc2)c2ccccc2)c(O)c1,-2%,22%,6.3µM*
Clc1ccc(C=Cc2ccccn2)c(Cl)c1,17%,-15%,?
CCOc1ccccc1C(=O)NC1CC2CCCC(C1)N2Cc1nnnn1Cc1ccco1 (stereo not given),7%,-4%,?
Nn1c(SCC(=O)NCCCc2ccccc2)nnc1-c1cccnc1,9%,8%,21%
COc1ccc(C(CCNCc2ccc(OC(C)C)cc2)c2ccccc2OC)cc1 (stereo not given),-7%,?,?
FC(F)(F)c1nc(-c2cccs2)ncc1-c1nnnn1-c1ccc(Cl)cc1,-15%,-29%,7.1µM*
Cc1nonc1C1CCCN1Cc1cn[nH]c1-c1ccc(-c2ccccc2)cc1 (stereo not given),12%,-8%,-5%
SMILES,GLP-1R agonist,HEK293 tox,GLP1R inv ag
Cc1ccc(C2c3[nH]c4ccccc4c3CCN2C(=O)Nc2ccc(C)c(C)c2)cc1 (stereo not given),·,-8%,7.9µM*
CN(c1ncc(C(F)(F)F)cc1Cl)N1C(=O)c2cccc([N+](=O)[O-])c2C1=O,0%,-15%,14%
O=C(NC1CCCc2c1cnn2-c1ccccc1F)c1ccccc1N1CCOCC1 (stereo not given),4%,0%,7.9µM*
Cc1nnc(SCC(=O)c2c[nH]c3ccccc23)n1C1CC1,1%,?,?
O=C(N/C(=C\c1ccccc1)C(=O)N1CCOCC1)c1ccc(Br)o1,9%,18%,-29%
Nc1c(-c2ccccc2)cnn1-c1cccc(Cl)c1,2%,-1%,?
CCn1c(SCC(=O)N2CCN(c3ccccc3)CC2)nnc1-c1c[nH]c2ccccc12,-1%,2%,4µM*
COc1cc(CCN(C(=O)c2cc3ccccc3[nH]2)C(c2ccccn2)c2nc3ccccc3[nH]2)cc(OC)c1 (stereo not given),-4%,-5%,28%
Cc1ccc(C(=O)NCC2(c3ccccc3)CCCC2)cc1,18%,77%,2.5µM*
C=CC[C@@H]1/C=C(\C)C[C@H](C)C[C@H](OC)[C@H]2O[C@@](O)(C(=O)C(=O)N3CCCC[C@H]3C(=O)O[C@H](/C(C)=C/[C@@H]3CC[C@@H](O)[C@H](OC)C3)[C@H](C)[C@@H](O)CC1=O)[C@H](C)C[C@@H]2OC,-5%,·,·
COc1ccc(-c2cnc(C)o2)cc1S(=O)(=O)Nc1ccc(OC(F)(F)F)cc1,·,-4%,?
CCc1cccc(OCC(=O)N(C)CC(=O)Nc2cccc(F)c2)c1,-3%,-2%,?
CCc1ccc(NC(=O)CN(c2ccc(Cl)cc2)S(=O)(=O)c2ccsc2C(=O)OC)cc1,·,1%,3.2µM*
Cc1ccc2[nH]c3c(c2c1)CCCC3NCCO (stereo not given),-4%,-4%,10µM*
CCc1ccc(CNC(=O)c2ccc3c(c2)nc2n3CCOC2)cc1,·,21%,1%
COCCc1ccc(OC2(C)CCN(Cc3cccc(OC)c3OC)C2)cc1 (stereo not given),11%,-1%,-26%
COCCNC(=S)Nc1ccccc1Cc1ccccc1,1%,-11%,-25%
CCc1cc2c(COC(=O)c3cccc(NS(C)(=O)=O)c3)cc(=O)oc2cc1O,7%,180%,4µM*
O=C(CCN1C(=O)NC2(CCCC2)C1=O)Nc1ccc(Sc2ccc(Br)cc2)cc1,4%,-2%,11µM*
Cc1cccc(NC(=O)C23CCC(C)(C2Br)C3(C)C)c1 (stereo not given),2%,9%,3.5µM*
Cc1c(NC(=O)c2nc3ccccc3nc2N2CCCCC2)cccc1[N+](=O)[O-],1%,4%,4%
COc1ccc(NC(=O)N(C)C[C@H]2Oc3ccc(NS(=O)(=O)c4ccccc4)cc3C(=O)N([C@H](C)CO)C[C@@H]2C)cc1,12%,3%,17%
CCN(CC)CCCNC(=O)c1ccc2c(c1)NC(=O)C(CS(=O)(=O)Cc1ccc(F)cc1Cl)N2 (stereo not given),·,0%,-4%
CN1CCN(CCC(=O)N2c3ccccc3Sc3ccc(Cl)cc32)CC1,3%,?,?
COc1ccccc1-c1cc(NC(=O)COc2ccc(C)c(C)c2)n(-c2ccccc2)n1,·,9%,16%
SMILES,GLP-1R agonist,HEK293 tox,GLP1R inv ag
CCOc1ccc(NS(=O)(=O)c2ccc3c4c(cccc24)C(=O)N3)cc1,·,7%,15%
COc1ccc2nc(NC(=O)c3ccc(S(=O)(=O)N4CCC(C)CC4)cc3)sc2c1,8%,0%,23%
c1ccc(-c2nc3ccccc3n2C(c2ccccc2)c2nc3ccccc3[nH]2)cc1 (stereo not given),·,-13%,-22%
CCN(CCCNc1ncnc2nc[nH]c12)c1cccc(C)c1,2%,12%,-25%
COC(=O)c1ccccc1NS(=O)(=O)c1cc2c3c(c1)CC(=O)N3CCC2,·,2%,10%
CC(C)(C)C(=O)CSc1nc2ccsc2c(=O)n1Cc1ccccc1F,·,-5%,13µM*

# Source: PubChem BioAssay
